Test results taken from the supplement of paper PMC10646978.
± gives the standard deviation.

What follows are molecules tested on RAW-Dual (murine macrophage reporter line) (assay: IRF reporter (Lucia luciferase) activity fold change vs agonist alone; higher = enhanced IRF activity). Settings: modulator concentration 10 µM; agonist: 3'3'-cGAMP 10 ug/mL.
In short: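 Overnight stimulation with a PRR agonist followed pre-incubation for 1 hour at 37 °C with compound at 10 μM final. This was done in RAW-Dual murine macrophage reporter cells seeded at 50 000 per well in 384-well plates. NF-κB (SEAP, QUANTI-Blue absorbance at 620 nm) and IRF (Lucia luciferase, QUANTI-Luc luminescence) were read from the supernatant. Each reporter's fold change relative to the mean agonist-only control on the same plate was averaged over replicate plates.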
With `Cc1nc(C(=O)NCC(=O)O)c(O)c2ccc(Oc3ccccc3)cc12` the IRF reporter was 0.925 ± 0.04. Work on `CCN(CCO)CCCC(C)Nc1ccnc2cc(Cl)ccc12.O=S(=O)(O)O` (centres undefined) yielded an IRF reporter of 0.984 ± 0.049. Work on `COc1ccccc1C(=O)Nc1ccc(-c2nc3cc(C)ccc3o2)cc1` yielded an IRF reporter of 0.803 ± 0.039. Work on `Cc1c(F)cc(C(=O)NC2CC2)cc1-c1ccc(C(=O)NCC(C)(C)C)cn1` yielded an IRF reporter of 1.1 ± 0.043. `CNC(=O)C(=O)Nc1cc(Cl)ccc1C` showed an IRF reporter of 1.01 ± 0.042. In the case of `CC(C)(C)C(=O)NCc1cccnc1-c1cccnc1`, the IRF reporter is reported as 0.972 ± 0.052. `O=C(NN=Cc1ccc([N+](=O)[O-])s1)c1ccc(Br)cc1` showed an IRF reporter of 0.395 ± 0.068. Molecule `Cc1cc(=O)n(CC(=O)N2CCC(c3ccccc3F)S(=O)(=O)CC2)cn1` (centres undefined) has an IRF reporter of 1 ± 0.063. In the case of `Br.Cc1ccc(Sc2ccccc2N2CCNCC2)c(C)c1`, the IRF reporter is reported as 0.491 ± 0.057. `CCOC(=O)C1=C(C)NC(C)=C(C(=O)OC)C1c1ccc(Cl)cc1` (centres undefined) showed an IRF reporter of 1 ± 0.057. For `O=C(Nc1nc2ccc(Cl)cc2s1)c1ccc(Br)s1`, the IRF reporter was 0.975 ± 0.043. In the case of `CC(=O)c1c(C(C)=O)c(C)n(-c2ccccc2N)c1C`, the IRF reporter is reported as 0.983 ± 0.069. Molecule `O=Cc1ccc(OCc2cccc([N+](=O)[O-])c2)c(Br)c1` has an IRF reporter of 0.963 ± 0.045. Work on `COc1ccccc1N1CCN(CC(O)COc2cccc3ccccc23)CC1` (centres undefined) yielded an IRF reporter of 0.719 ± 0.026. `CC(=O)Nc1ccc(CC(=O)N2C3C=CCC2CC3)cc1` (centres undefined) was tested, and the IRF reporter was 1.01 ± 0.034. `Cc1occc1C(=O)Nc1ccc([N+](=O)[O-])cc1Cl` gave an IRF reporter of 1.02 ± 0.088. For `CC(=O)N1CCN(C(=O)Cn2cnc(-c3ccc(C)cc3)cc2=O)CC1`, the IRF reporter was 1.02 ± 0.058. For `O=C(Oc1ccc(C=Nc2ccc([N+](=O)[O-])cc2)cc1)c1ccccc1`, the IRF reporter was 0.713 ± 0.025. For `NC(=O)NCC(N)C(=O)O` (centres undefined), the IRF reporter was 0.959 ± 0.053.
